Measurements from PubChem BioAssay (EPA / NIEHS).
“And” between values parts separate entries of the source, which are not always exact repeats. Identical values can stand only once. The source holds several records for some structures; these can differ, active in one and inactive in another. The source made the active and inactive calls. How the source made its calls: active means hit-call score of the fitted dose curve at least 0.9, where 1 is the maximum; inactive means score below 0.9.

read-out: Interleukin-8 (IL8), CXCL8 (gene 3576); assay: BSK_SAg_IL8: BioMAP Diversity Plus: SAg Assay for Interleukin-8 (IL8) Biomarker Activity (AID 2283094); conditions: primary human HUVEC with PBMC; actives raise or lower the signal
Method: BSK_SAg is a cell-based, multiplexed-readout assay that uses umbilical vein endothelium and peripheral blood mononuclear cells, a human vascular primary cell co-culture, with measurements taken at 24 hours after chemical dosing in a 96-well plate.BSK_SAg_IL8 is an assay component measured in the BSK_SAg assay. It measures IL-8 antibody related to regulation of gene expression using ELISA technology.Data from the assay component BSK_SAg_IL8 was analyzed into 1 assay endpoint. This assay endpoint, BSK_SAg_IL8, was analyzed with bidirectional fitting relative to DMSO as the negative control and baseline of activity. Using a type of binding reporter, gain or loss-of-signal activity can be used to understand changes in the signaling as they relate to the gene CXCL8. Furthermore, this assay endpoint can be referred to as a primary readout, because this assay has produced multiple assay endpoints where this one serves a signaling function. To generalize the intended target to other relatable targets, this assay endpoint is annotated to the cytokine intended target family, where the subfamily is interleukins.
The levels of cell surface (or secreted, indicated by the prefix "s") biomarker endpoints were measured by ELISA. Overt cytotoxicity to cells in confluent adherent cultures (all systems other than the BT system) was assessed by measuring total protein levels using sulforhodamine B (SRB) staining in parallel cultures at the time of biomarker measurements, indicated as SRB endpoints. For proliferation assays for adherent cell types, individual cell types are cultured at sub-confluence and relative cell numbers quantified by SRB staining at time points optimized for each system (48 h: 3C and CASM3C systems; 72 h: BT and HDF3CGF systems; 96 h: SAg system). SRB was performed by staining cells with 0.1% SRB after fixation with 10% TCA and reading wells at 560 nm.Viability and proliferation of PBMC (T cells) was quantified by Alamar Blue reduction for the SAg and BT systems. For PBMC viability (referred to as PBMC Cytotoxicity within the assay endpoint names), cells were plated (75,000/well in a 96-well plate) and then chemical samples added for 1 h before addition of activators, SEB and TSST-1 (20 ng/mL final concentration each). Cells were incubated for 90 h. Then, Alamar Blue (20 uL/well) (Invitrogen, Cat DAL1100) was added for 6 h, and the plates were read with a fluorescence microplate reader at 546/580 nm (excitation/emission). For PBMC proliferation, cells were plated and activated as above but incubated for only 16 h prior to addition of Alamar Blue. Plates were read after 6 h.

Structure (SMILES) | outcome | AC50
C=CC(=O)OCC(F)(F)C(F)(F)C(F)(F)C(F)(F)C(F)(F)C(F)(F)C(F)(F)C(F)F | inactive | 20.8 µM (active)
O=C(O)C(F)(F)C(F)(F)C(F)(F)C(F)(F)C(F)(F)C(F)(F)C(F)F | inactive | 
NC(=O)C(F)(F)C(F)(F)C(F)(F)C(F)(F)C(F)(F)C(F)(F)C(F)(F)F | inactive | 
Cc1cc(C)c(O)c(C(C)(C)C)c1 | inactive | 
O=S(=O)(OCC(F)(F)F)C(F)(F)C(F)(F)C(F)(F)C(F)(F)F | inactive | 30 µM (active)
CNS(=O)(=O)C(F)(F)C(F)(F)C(F)(F)C(F)(F)C(F)(F)C(F)(F)C(F)(F)C(F)(F)F | inactive | 
NC(=O)C(F)(F)C(F)(F)C(F)(F)C(F)(F)C(N)=O | inactive | 
COC(F)(C(F)F)C(F)(F)F (stereo not given) | inactive | 
CCOC(=O)CC(=O)C(F)(F)C(F)(F)F | inactive | 
C[C@]12CC[C@H]3C(=CCc4cc(O)ccc43)[C@@H]1CCC2=O | inactive | 
OCC(F)(F)C(F)(F)C(F)(F)C(F)(F)C(F)(F)C(F)(F)CO | inactive | 
C=CC(=O)OCC(F)(F)C(F)(F)C(F)(F)COC(=O)C=C |  | 14.2 µM (active) and 5.57 µM (active)
O=C(O)CCC(F)(F)C(F)(F)C(F)(F)F | inactive | 
O=C=Nc1cccc2c(N=C=O)cccc12 | inactive | 
NCC(F)(F)C(F)(F)C(F)(F)C(F)(F)C(F)(F)C(F)(F)F | inactive | 
CCN(CC)c1ccc(C=O)cc1 | inactive | 
NC(=O)C(F)(F)C(F)(F)C(F)(F)C(F)F | inactive | 
O=S(=O)(O)CCC(F)(F)C(F)(F)C(F)(F)C(F)(F)C(F)(F)C(F)(F)C(F)(F)C(F)(F)F | inactive | 
O=C1C=CC(=O)N1c1ccc(Cc2ccc(N3C(=O)C=CC3=O)cc2)cc1 |  | 4.35 µM (active)

Structure (SMILES) | outcome | AC50
O=C(F)C1(F)C(F)(F)C(F)(F)C(F)(F)C(F)(F)C1(F)F | inactive | 
NS(=O)(=O)C(F)(F)C(F)(F)C(F)(F)C(F)(F)C(F)(F)C(F)(F)F | inactive | 30 µM (active)
O=C(O)CCC(F)(F)C(F)(F)C(F)(F)C(F)(F)C(F)(F)C(F)(F)C(F)(F)F | inactive | 
C=C(C)C(=O)OCC(F)(F)C(F)(F)C(F)(F)C(F)F | inactive | 
C=CC(=O)OCCC(F)(F)C(F)(F)C(F)(F)C(F)(F)F |  | 33 µM (active) and 30.1 µM (active)
CCOC(C=C(C)CCC=C(C)C)OCC | inactive | 
FC(F)(F)C(F)(F)C(F)(F)C(F)(F)C(F)(F)C(F)(F)C(F)(F)CCI | inactive | 
OCC(F)(F)C(F)(F)C(F)(F)C(F)(F)C(F)(F)C(F)(F)C(F)(F)C(F)(F)CO | inactive | 
Cc1ccc(O)c(-n2nc3ccccc3n2)c1 | inactive | 
O=C1c2c(O)ccc(Nc3ccc(CCO)cc3)c2C(=O)c2c([N+](=O)[O-])ccc(O)c21 |  | 0.379 µM (active)
Cc1cc(O)c(C(C)(C)C)cc1C(C)(C)C |  | 5.33 µM (active)
OCC(O)CC(F)(F)C(F)(F)C(F)(F)C(F)(F)C(F)(F)C(F)(F)C(F)(F)C(F)(F)F (stereo not given) | inactive | 
CC(C)CCCC(C)CCO (stereo not given) | inactive | 
CN(C(=O)C(F)(F)C(F)(F)C(F)(F)F)[Si](C)(C)C | inactive | 
O=C(O)C(F)(F)C(F)(F)C(F)(F)OC(F)(F)F | inactive | 
O=C=NCc1cccc(CN=C=O)c1 | inactive | 
Cc1cnccn1 | inactive | 
NC(O)(C(F)(F)F)C(F)(F)F | inactive | 
